Laboratory results reported in PubChem BioAssay AID1159580 (chemical genetic matrix, 2015).
Screen size: about 5,500 compounds; about 2,000 (36%) were called active. Inconclusive results (about 18%) are left out. No stated cut-off is given here; in the data, active means normalized growth mostly below about 0.91 (no sharp cut-off); inconclusive means no clear call, values can overlap the other calls; inactive means mostly above about 0.92. The list shows a part of the results.

Test: chemical genetic growth profiling, strain panel (AID 1159580);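 further: tested at 20 µM; growth read once vehicle control cultures reached saturation at 30 °C; 1 = growth at the plate median or of vehicle wells; lower values mean less growth of the strain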
Settings: S. cerevisiae deletion strains, growth OD

Measured: normalized growth

N#CC(C#N)=NNc1cc(C(F)(F)F)ccc1OCC(F)(F)F
active: locus YDL132W, strain cdc53, active compounds read low 0.891 | locus YDL214C, strain PRR2, active compounds read low 0.611 | locus YDR226W, strain ADK1, active compounds read low 0.891 | locus YDR477W, strain SNF1, active compounds read low 0.572 | locus YER123W, strain YCK3, active compounds read low 0.398 | locus YER133W, strain GLC7, active compounds read low 0.459 | locus YFR019W, strain FAB1, active compounds read low 0.691 | locus YGR040W, strain KSS1, active compounds read low 0.611 | locus YGR052W, strain FMP48, active compounds read low 0.428 | locus YHR030C, strain SLT2, active compounds read low 0.445 | locus YHR082C, strain KSP1, active compounds read low 0.543 | locus YJR066W, strain TOR1 (second series), active compounds read low 0.437 | locus YJR066W, strain TOR1, active compounds read low 0.458 | locus YKL203C, strain TOR2, active compounds read low 0.71 | locus YLR113W, strain HOG1, active compounds read low 0.32 | locus YML070W, strain DAK1, active compounds read low 0.623 | locus YMR277W, strain FCP1, active compounds read low 0.871 | locus YNL183C, strain NPR1, active compounds read low 0.329 | locus YOR119C, strain RIO1, active compounds read low 0.45 | locus YPL256C, strain CLN2, active compounds read low 0.33 | strain TSCII, active compounds read low 0.858
inactive: locus YAR019C, strain CDC15, active compounds read low 0.913 | locus YBL105C, strain PKC1, active compounds read low 0.927 | locus YBR135W, strain CKS1, active compounds read low 0.917 | locus YBR136W, strain MEC1, active compounds read low 0.894 | locus YBR160W, strain CDC28, active compounds read low 0.906 | locus YDL017W, strain CDC7, active compounds read low 0.953 | locus YDL028C, strain MPS1, active compounds read low 0.917 | locus YDL101C, strain DUN1, active compounds read low 0.911 | locus YDL108W, strain KIN28, active compounds read low 0.911 | locus YDR052C, strain DBF4, active compounds read low 0.913 | locus YDR054C, strain cdc34, active compounds read low 0.893 | locus YFL009W, strain cdc4, active compounds read low 0.919 | locus YFL029C, strain CAK1, active compounds read low 0.921 | locus YFR003C, strain YPI1, active compounds read low 0.975 | locus YFR028C, strain CDC14, active compounds read low 0.912 | locus YGR092W, strain DBF2, active compounds read low 0.818 | locus YHR079C, strain IRE1, active compounds read low 0.831 | locus YHR205W, strain SCH9, active compounds read low 0.814 | locus YIL147C, strain SLN1, active compounds read low 0.966 | locus YJL095W, strain BCK1, active compounds read low 0.533 | locus YJL128C, strain PBS2, active compounds read low 0.888 | locus YJL157C, strain FAR1, active compounds read low 0.814 | locus YJR016C, strain ILV3, active compounds read low 0.947 | locus YKL048C, strain ELM1, active compounds read low 0.88 | locus YKL067W, strain YNK1, active compounds read low 0.739 | locus YKL101W, strain HSL1, active compounds read low 0.787 | locus YKL193C, strain SDS22, active compounds read low 0.9 | locus YLR133W, strain CKI1, active compounds read low 0.868 | locus YLR403W, strain SFP1, active compounds read low 0.811 | locus YMR001C, strain CDC5, active compounds read low 0.9 | locus YMR205C, strain PFK2 (second series), active compounds read low 0.889 | locus YNL006W, strain LST8, active compounds read low 0.976 | locus YNL020C, strain ARK1, active compounds read low 0.917 | locus YNL161W, strain CBK1, active compounds read low 0.899 | locus YNL207W, strain RIO2, active compounds read low 0.923 | locus YNL307C, strain MCK1 (second series), active compounds read low 0.734 | locus YOL078W, strain AVO1, active compounds read low 0.904 | locus YOL136C, strain PFK27, active compounds read low 0.693 | locus YOR061W, strain CKA2, active compounds read low 0.86 | locus YOR231W, strain MKK1, active compounds read low 0.782 | locus YOR329C, strain SCD5, active compounds read low 0.978 | locus YPL031C, strain PHO85, active compounds read low 0.703 | locus YPL153C, strain RAD53, active compounds read low 0.679 | locus YPL204W, strain HRR25, active compounds read low 0.688 | locus YPL209C, strain IPL1, active compounds read low 0.928 | locus YPR025C, strain CCL1, active compounds read low 0.923 | locus YPR106W, strain ISR1, active compounds read low 0.932 | locus YPR111W, strain DBF20, active compounds read low 0.895 | strain NNK1, active compounds read low 0.957
